Source: PubChem BioAssay (Tox21)
Where “and” joins values, the source holds several entries; their conditions need not be identical. Equal entries are not always repeated. Results filed as inconclusive are left out. Where a call stands in place of a potency, no number is given. Calls of active or inactive are those of the source. Unless noted, calls come from the whole dose curve; as a rule, active = well fitted curve in the direction sought with a large enough effect in the repeat runs; inconclusive = weak or mixed curves; inactive = no such curve, though single readings can be large; an effect the other way counts as inactive or inconclusive.

Columns and labels:
[1] = qHTS assay to test for compound auto fluorescence at 535 nm (green) in HEK293 cells (AID 720680)
[2] = qHTS assay to test for compound auto fluorescence at 460 nm (blue) in HEK293 cell free culture (AID 720681); note: potency is the fitted concentration of half-maximal effect
How it was run: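 Compounds were added to cell-free DMEM with 10% FBS and fluorescence read directly. The blue channel used 405 nm excitation and 460 nm emission, with triamterene as the reference fluorophore.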

[3] = qHTS assay to test for compound auto fluorescence at 535 nm (green) in HEK293 cell free culture (AID 720682)
How it was run: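 Steps: dispense DMEM/10% FBS into empty wells; pin in compound or DMSO; measure fluorescence at 485/535 nm. Values are fluorescein equivalents.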

[4] = qHTS assay to test for compound auto fluorescence at 590 nm (red) in HEK293 cell free culture (AID 720683)
How it was run: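 Cell-free wells of DMEM with 10% FBS received compound, and intrinsic fluorescence was read at excitation/emission 540/590 nm. Values expressed as equivalence to Rose Bengal sodium.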

[5] = qHTS assay to test for compound auto fluorescence at 590 nm (red) in HepG2 cell free culture (AID 720684)
How it was run: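 Auto fluorescence equivalency versus Rose Bengal sodium, red channel Ex/Em 540/590 nm; compounds in cell-free MEM/10% FBS; DMSO vehicle control.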

[6] = qHTS assay to test for compound auto fluorescence at 460 nm (blue) in HepG2 cell free culture (AID 720685); note: potency is the fitted concentration of half-maximal effect
How it was run: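 Cell-free plates of MEM plus 10% FBS received 23 nL compound or DMSO vehicle; blue-channel (405/460 nm) intensity scored against triamterene as reference fluorophore.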

[7] = qHTS assay to test for compound auto fluorescence at 535 nm (green) in HepG2 cell free culture (AID 720686)
[8] = qHTS assay to test for compound auto fluorescence at 460 nm (blue) in HepG2 cells (AID 720687); note: potency is the fitted concentration of half-maximal effect
How it was run: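 HepG2 cells in MEM with 10% FBS, attached overnight at 37 C, were exposed to compound or DMSO for 1 hr at 37 C, 5% CO2. Blue fluorescence was read at 405/460 nm, with triamterene as reference fluorophore.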

[9] = qHTS assay to identify small molecule antagonists of the glucocorticoid receptor (GR) signaling pathway - cell viability counter screen (AID 720693); note: nearly all actives have a fitted effect of over 55% in size; note: potency is the fitted concentration of half-maximal effect
[10] = qHTS assay for identifying genotoxic compounds that show differential cytotoxicity against isogenic chicken DT40 cell lines with known DNA damage response pathways - wild type cell line (AID 743012); note: nearly all actives have a fitted effect of over 60% in size; note: potency is the fitted concentration of half-maximal effect
How it was run: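 CellTiter-Glo luminescence readout of viability in wild type DT40 cells after 40 h compound exposure at 37 C/5% CO2; 300 cells/well; reagent incubated 30 min at room temperature before reading.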

[11] = qHTS assay for identifying genotoxic compounds that show differential cytotoxicity against isogenic chicken DT40 cell lines with known DNA damage response pathways - Rev3 mutant cell line (AID 743014); note: nearly all actives have a fitted effect of over 55% in size; note: potency is the fitted concentration of half-maximal effect
[12] = qHTS assay for identifying genotoxic compounds that show differential cytotoxicity against isogenic chicken DT40 cell lines with known DNA damage response pathways - Rad54/Ku70 mutant cell line (AID 743015); note: nearly all actives have a fitted effect of over 60% in size; note: potency is the fitted concentration of half-maximal effect
[13] = qHTS assay to identify small molecule antagonists of the androgen receptor (AR) signaling pathway - cell viability counter screen (AID 743033; note: nearly all actives have a fitted effect of over 45% in size; note: potency is the fitted concentration of half-maximal effect)
[14] = target: Androgen receptor (Homo sapiens) (UniProt P10275); test: qHTS assay to identify small molecule antagonists of the androgen receptor (AR) signaling pathway (AID 743035; active = well fitted inhibition curve with a large enough effect in the signal ratio in the repeat runs, not every such curve was filed as active; the % refers to the signal ratio)
Androgen receptor (Homo sapiens), sequence (P10275 whole entry, looked up): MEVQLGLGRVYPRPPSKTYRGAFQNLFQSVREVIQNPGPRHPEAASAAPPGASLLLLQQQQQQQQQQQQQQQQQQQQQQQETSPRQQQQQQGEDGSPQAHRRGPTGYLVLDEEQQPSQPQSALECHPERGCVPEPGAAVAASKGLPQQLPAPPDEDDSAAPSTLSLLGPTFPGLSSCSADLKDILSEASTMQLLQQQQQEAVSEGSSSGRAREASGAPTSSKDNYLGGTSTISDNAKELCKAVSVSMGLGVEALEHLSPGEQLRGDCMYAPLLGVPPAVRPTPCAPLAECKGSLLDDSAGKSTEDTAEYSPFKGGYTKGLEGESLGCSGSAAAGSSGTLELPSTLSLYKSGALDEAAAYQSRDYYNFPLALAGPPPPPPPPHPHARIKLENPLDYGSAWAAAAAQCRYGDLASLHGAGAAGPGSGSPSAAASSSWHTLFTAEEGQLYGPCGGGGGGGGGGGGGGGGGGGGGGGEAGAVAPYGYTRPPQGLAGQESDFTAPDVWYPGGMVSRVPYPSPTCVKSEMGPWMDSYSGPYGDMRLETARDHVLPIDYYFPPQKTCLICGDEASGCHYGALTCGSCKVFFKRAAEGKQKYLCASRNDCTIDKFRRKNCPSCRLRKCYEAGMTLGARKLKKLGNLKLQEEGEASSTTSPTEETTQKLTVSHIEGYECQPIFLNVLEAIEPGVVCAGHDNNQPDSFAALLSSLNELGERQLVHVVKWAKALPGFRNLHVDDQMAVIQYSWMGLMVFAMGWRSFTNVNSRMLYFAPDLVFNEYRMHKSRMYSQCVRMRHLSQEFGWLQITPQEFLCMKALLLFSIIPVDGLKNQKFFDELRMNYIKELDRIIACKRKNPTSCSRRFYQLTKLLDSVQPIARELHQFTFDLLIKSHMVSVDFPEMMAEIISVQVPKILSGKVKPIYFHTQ
How it was run: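 AR-bla HEK293 reporter cells; 4 h settle at 37C/5% CO2; compound + R1881 agonist, 16 h at 37C; LiveBLAzer B/G FRET substrate 2 h RT; fluorescence intensity read. qHTS format.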

[15] = target: Androgen receptor (Homo sapiens) (UniProt P10275); test: qHTS assay to identify small molecule agonists of the androgen receptor (AR) signaling pathway using the MDA cell line (AID 743040; note: nearly all actives have a fitted effect of over 20% in size)
How it was run: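 Testing was done with the MDA-kb2 AR-luc line, a human breast carcinoma stably transfected with MMTV-luciferase containing AR and GR response elements. Cells were exposed 16 h at 37C before ONE-Glo luminescence detection.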

[16] = qHTS assay to identify small molecule antagonists of the androgen receptor (AR) signaling pathway using the MDA cell line - cell viability counter screen (AID 743041; note: nearly all actives have a fitted effect of over 45% in size; note: potency is the fitted concentration of half-maximal effect)
How it was run: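 Compound exposure lasted 16 h at 37C in MDA-kb2 AR-luc cells stimulated with R1881. Protease-based CellTiter-Fluor reagent was applied for the final 30 min and fluorescence measured.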

[17] = target: Androgen receptor (Homo sapiens) (UniProt P10275); test: qHTS assay to identify small molecule antagonists of the androgen receptor (AR) signaling pathway using the MDA cell line (AID 743042; note: nearly all actives have a fitted effect of over 55% in size)
How it was run: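 MDA-kb2 breast carcinoma cells carrying MMTV-luciferase (AR/GR responsive) were co-treated with compounds and the agonist R1881 for 16 h at 37C. Inhibition read as ONE-Glo luminescence; CellTiter-Fluor fluorescence measured in parallel for cytotoxicity.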

[18] = target: Glucocorticoid receptor (Homo sapiens) (UniProt P04150); test: qHTS assay to identify small molecule agonists of the glucocorticoid receptor (GR) signaling pathway (AID 720691; active = well fitted activation curve with a large enough effect in the signal ratio in the repeat runs, not every such curve was filed as active; the % refers to the signal ratio)
Glucocorticoid receptor (Homo sapiens), sequence (P04150 whole entry, looked up): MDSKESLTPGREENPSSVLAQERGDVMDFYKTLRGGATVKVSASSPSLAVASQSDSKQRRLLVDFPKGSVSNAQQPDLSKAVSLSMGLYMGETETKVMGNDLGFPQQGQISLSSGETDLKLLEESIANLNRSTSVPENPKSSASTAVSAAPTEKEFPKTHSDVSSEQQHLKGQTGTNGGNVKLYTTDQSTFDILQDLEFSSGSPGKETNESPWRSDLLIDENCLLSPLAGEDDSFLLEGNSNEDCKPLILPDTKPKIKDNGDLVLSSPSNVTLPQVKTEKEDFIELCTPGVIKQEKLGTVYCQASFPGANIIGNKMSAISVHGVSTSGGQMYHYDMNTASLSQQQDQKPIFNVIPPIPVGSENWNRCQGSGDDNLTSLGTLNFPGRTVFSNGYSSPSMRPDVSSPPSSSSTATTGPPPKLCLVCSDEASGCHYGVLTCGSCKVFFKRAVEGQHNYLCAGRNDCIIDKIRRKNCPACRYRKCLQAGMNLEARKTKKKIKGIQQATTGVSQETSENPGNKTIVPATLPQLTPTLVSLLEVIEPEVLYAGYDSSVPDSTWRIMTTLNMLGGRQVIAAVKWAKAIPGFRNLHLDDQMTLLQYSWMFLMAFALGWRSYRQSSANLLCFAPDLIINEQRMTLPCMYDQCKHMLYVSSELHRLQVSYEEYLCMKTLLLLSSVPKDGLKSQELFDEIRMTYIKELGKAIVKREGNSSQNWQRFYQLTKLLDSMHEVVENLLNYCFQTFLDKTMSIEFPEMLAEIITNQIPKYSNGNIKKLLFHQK
How it was run: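 HeLa GR-bla reporter line; cells pre-incubated 4 h, compound in DMSO 18 h at 37 C; LiveBLAzer B/G FRET substrate 2 h RT; fluorescence intensity read-out.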

[19] = target: Glucocorticoid receptor (Homo sapiens) (UniProt P04150); test: qHTS assay to identify small molecule antagonists of the glucocorticoid receptor (GR) signaling pathway (AID 720692; active = well fitted inhibition curve with a large enough effect in the signal ratio in the repeat runs, not every such curve was filed as active; the % refers to the signal ratio)
How it was run: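 Read-out: beta-lactamase FRET substrate fluorescence, 2 h at room temperature, in HeLa cells stably carrying a GRE-driven bla reporter. Compounds were co-incubated with 5 nM dexamethasone agonist (final) for 18 h at 37 C.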

[20] = target: Androgen receptor (Homo sapiens) (UniProt P10275); test: qHTS assay to identify small molecule agonists of the androgen receptor (AR) signaling pathway (AID 743036; active = well fitted activation curve with a large enough effect in the signal ratio in the repeat runs, with a control signal flat, not every such curve was filed as active; the % refers to the signal ratio)
How it was run: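 Reporter line: GeneBLAzer AR-UAS-bla-GripTite (HEK293). Steps: plate cells, 4 h rest, add compounds, 16 h at 37C, add LiveBLAzer B/G substrate, 2 h at RT, read fluorescence.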
Tags give direction and shape of the fitted curve or compound fluorescence and quenching.

| Compound | Potency [1] | Potency [2] | Potency [3] | outcome [4] | outcome [5] | Potency [6] | Potency [7] | Potency [8] | Potency [9] | Potency [10] | Potency [11] | Potency [12] | Potency [13] | Potency [14] | outcome [15] | Potency [16] | Potency [17] | Potency [18] | Potency [19] | Potency [20] |
| --- | --- | --- | --- | --- | --- | --- | --- | --- | --- | --- | --- | --- | --- | --- | --- | --- | --- | --- | --- | --- |
| CCOc1ccc2c(c1)C(C)=CC(C)(C)N2 | inactive | inactive | inactive | inactive | inactive | inactive | inactive | inactive | inactive | 13.3 µM (active) and 13.7 µM (active) | 26.6 µM (active) and 27.2 µM (active) and 17.2 µM (active) | 21.1 µM (active) and 54.2 µM (active) and 15.4 µM (active) | inactive | inactive | inactive | inactive | inactive | – | – | – |
| CCCCN(CCO)CCCC | inactive | inactive | inactive | inactive | inactive | inactive | inactive | inactive | inactive | inactive | inactive | inactive | inactive | – | – | inactive | – | – | – | – |
| CCC(C)(Oc1ccc(C2(c3ccc(OC(C)(CC)C(=O)O)cc3)CCCCC2)cc1)C(=O)O (stereo not given) | – | inactive | inactive | inactive | inactive | inactive | inactive | inactive | inactive | inactive | inactive | inactive | inactive | inactive | inactive | inactive | inactive | inactive | inactive | inactive |
| O=c1n(CC2CO2)c(=O)n(CC2CO2)c(=O)n1CC1CO1 (stereo not given) | inactive | inactive | inactive | inactive | inactive | inactive | inactive | inactive | inactive | 376 nM (active) and 193 nM (active) | 53.1 nM (active) and 38.6 nM (active) | – | inactive | – | – | inactive | – | – | – | – |
| CC(C)(C)NCC(O)c1cc(O)cc(O)c1 (stereo not given) | inactive | inactive | inactive | inactive | inactive | inactive | inactive | inactive | – | inactive | – | – | inactive | – | – | inactive | – | – | – | – |
| Nc1ccc2cc3ccccc3cc2c1 | inactive | 39.8 µM (active) | inactive | inactive | inactive | 39.8 µM [fluorescent] (active) | inactive | 39.8 µM [fluorescent] (active) | inactive | inactive | – | – | inactive | – | – | inactive | – | – | – | – |
| Oc1c(Cl)cc(Cl)cc1Sc1cc(Cl)cc(Cl)c1O | inactive | inactive | inactive | inactive | inactive | inactive | inactive | inactive | 19.5 µM (active) and 28 µM (active) and 21.9 µM (active) | 11.9 µM (active) and 27.4 µM (active) and 17.2 µM (active) | 17.3 µM (active) [middle of 4 runs] | 17.3 µM (active) [middle of 4 runs] | 6.18 µM (active) and 8.85 µM (active) and 6.16 µM (active) | – | – | 55.4 µM (active) | – | – | – | – |
